Screening data as filed in PubChem.
Only some compounds are listed: those with a hit (about 21% of all), similar ones and a draw of the others.
Pf growth 48h: inhibits P. falciparum growth in the first generation, 48 h; hit rate 5.9% among 310,000; P. falciparum luciferase growth in erythrocytes, 48 h; Potency, µM (titrated, usually from 28.7 µM), most hits filed as inhibitors
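Luciferase-expressing P. falciparum in infected erythrocytes (2% hematocrit, 0.1% parasitemia final) in RPMI 1640/0.5% Albumax were exposed to compound for 48 hours at 37 C, 5% CO2; growth read as luminescence.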
CHX counter: counter-screen hit for Shiga toxin inhibitors, cycloheximide; cell reporter, cycloheximide protein synthesis inhibition counterscreen; max response, %; hit rate 12% among 300,000; AID 2314; in the data active = max response mostly above about 13%, no sharp cut-off; inactive = mostly below about 14%; note: read at 38.3 µM for the half of the compounds with a filed dose
HCMV antiviral: human cytomegalovirus inhibition; activity change, negative = inhibition, % at 57.5 µM; AID 1259415; HFF cells, HCMV-luciferase reporter, 72 h; active compounds read low; hit rate 4.5% among 410,000; in the data active = activity change below about -60%; inconclusive = no clear call, values can overlap the other calls; inactive = above about -39%
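Luciferase read-out from HCMV-luciferase-infected HFFs (MOI 1 PFU/cell) 72 h post infection at 37C; compounds added after 16 h cell attachment; activity normalized between buffer-only basal and Salinomycin (10uM) inhibitor controls.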
Pf growth 96h: P. falciparum growth inhibition at 96 hour, primary screen for plastid delayed-death inhibitors; P. falciparum luciferase reporter growth, 96 h; Potency, µM (series often up to 28.7 µM), most hits filed as inhibitors; hit rate 6.9% among 320,000; AID 504834
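P. falciparum expressing integrated firefly luciferase, in erythrocytes at 2% hematocrit, 0.05% parasitemia, incubated with compounds 96 h at 37 C, 5% CO2. Growth inhibition read as loss of luminescence; two-generation exposure targets delayed-death apicoplast inhibitors.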
HCV inh: blocks hepatitis C virus | Huh7.5.1 HCVcc-Cre infection, luciferase reporter, 44 h | Potency, µM (doses to about 41.8 µM), hits mostly inhibitors | hit rate 3.4% among 340,000 | AID 651820
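Reporter virus HCVcc-Cre (~0.5 moi) infects cells exposed to compound; seeding density 1,000 cells/well with 4 h settling beforehand. Luminescence, 15 sec read, taken 44 h post-infection following a 15 min RT substrate incubation.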
Shiga inhibitor: inhibitors of Shiga toxin in Vero cells. Vero cells, Shiga toxin protein synthesis inhibition reporter. inhibition, % at 38.7 µM. hit rate 9.2% among 290,000; in the data active = inhibition mostly above about 28%, no sharp cut-off; inactive = mostly below about 43%
Numbers stand for hits; i = inactive; ? = inconclusive; nt = no result shown; + = active, no number; [ ] = dose if it differs, or a comment. Unless noted, calls come from the whole dose curve; as a rule, active = well fitted inhibition curve with a large enough effect; inconclusive = small, poorly fitted or top-dose-only effect, or another doubt; inactive = no such curve, though single readings can be large or run the other way.

SMILES	Pf growth 48h	CHX counter	HCMV antiviral	Pf growth 96h	HCV inh	Shiga inhibitor
Clc1cccc(-c2ccc(CNCc3ccccn3)o2)c1	i	32.3	i	?	i	81.0
COc1ccc(CC(=O)NNc2ncnc3c2cnn3Cc2ccccc2)cc1OC	?	i	i	?	i	i
Cc1oc(=O)cc(OCc2ccccc2)c1C	nt	nt	i	nt	i	nt
CC(C)Nc1nc2ccccc2c(=O)[nH]1	i	i	i	10µM	i	i
CC(NC(=O)c1ccc(-c2ccccc2)cc1)C(c1ccccc1)N1CCOCC1 (stereo not given)	7.38µM	nt	i	10.4µM	i	nt
S=C(NCCc1ccc(Cl)cc1)NC1CC1	i	i	-75.0	?	i	i
O=C(Nc1cc2c(cc1Cl)OCCCO2)c1ccc(F)cc1	i	89	i	i	i	114
CN(C)c1ccc(C(=O)N/N=C/C23CC[C@@H](O)CC2(O)CC[C@@H]2[C@@H]3CCC3(C)C(C4=CC(=O)OC4)CCC23O)cc1 (stereo not given in full)	?	i	-98.6	?	i	i
COc1cc(/C=C2\CC(C(C)(C)C)C/C(=C\c3cc(OC)c(OC)c(OC)c3)C2=O)cc(OC)c1OC (stereo not given)	?	i	-98	?	2.5µM	i
CC12CCC(=O)N1C(C(=O)N1CCN(S(=O)(=O)c3ccc(F)c(F)c3)CC1)CS2 (stereo not given)	?	nt	i	i	i	nt
Cc1cc(C)cc(Oc2ccc(NC(=O)C3CC=CCC3C(=O)O)cc2)c1 (stereo not given)	i[5.75 µM]	i	i	?	i	i
O=C(CCC1CCCC1)Nc1ccc([N+](=O)[O-])cn1	i	35	i	i	i	54
COc1ccc(CCNC(=O)c2ccc(Cn3c(=O)c4cccn4c4cccnc43)cc2)cc1OC	nt	nt	i	nt	nt	nt
CN(c1ccc(O)cc1)c1nc(-c2ccccc2)cs1	i	62	i	i	i	+
CCOc1ccc(NC(=S)Nc2ccc3nsnc3c2)cc1	?	33	?	i	?	57
O=C(CN1CCCCC1)Nc1ccc(S(=O)(=O)N2CCCCCC2)cc1	?	i	i	nt	?	i
CCCc1nnc(NC(=O)c2cc3ccccc3o2)s1	i	13	i	i	i	i
COC(=O)c1ccc(-c2nc(-c3cccs3)no2)cc1	nt	40.3	?	i	i	65.4
Cc1ccc(-c2ccc(SCC(=O)NCC3CCCO3)nn2)cc1 (stereo not given)	i	i	i	i	i	i
Cc1ccc(/C=C/C2=NN(Cc3ccccc3)C(=O)CC2)cc1	i	i	i	nt	i	i
O=C(Nc1ccc(S(=O)(=O)Nc2nccs2)cc1)C(F)(F)F	nt	nt	i	nt	i	nt
CC[n+]1cc(-c2ccccc2)nc(N2CCOCC2)n1	2.3µM	i	i	i	i	i
COc1ccc2c(=O)c(N3C(=O)c4ccccc4C3=O)coc2c1	i	i	i	i	i	i
COC(=O)c1cc2sccc2n1Cc1nc(-c2ccc(Cl)cc2)oc1C	i	i	i	10µM	i	i
O=C(O)CN1C(=O)c2ccc(C(=O)c3ccccc3)cc2C1=O	i	i	i	i	i	i
SMILES	Pf growth 48h	CHX counter	HCMV antiviral	Pf growth 96h	HCV inh	Shiga inhibitor
CC1(C)Cc2nc3sc(C(=O)NCCCO)c(N)c3cc2CS1	i	30.5	i	i	i	i
Cc1ccc(-n2nc(C)c3c(C)c(CCC(=O)NC(C)c4ccccc4)c(C)nc32)cc1 (stereo not given)	nt	i	i	9.28µM	i	i
Cc1cc(C)c2nc(SCc3ccc([N+](=O)[O-])cc3)nc(C)c2c1	i	i	i	13µM	?	i
COc1ccc(-c2cc(=NC(CC(C)C)C(=O)O)c3cc(C)ccc3o2)cc1 (stereo not given)	i	30	i	i	i	100
Cc1cc(-n2c(C)cc(C(=O)CN3C(=O)NC4(CCCCCC4)C3=O)c2C)no1	11.7µM	i	i	i	i	i
COCCn1c(=NC(=O)c2cc(-c3cccs3)nc3ccccc23)sc2cc(S(N)(=O)=O)ccc21	i	i	i	i	10µM	i
O=C(Oc1c(CN2CCOCC2)cc(Cl)c2cccnc12)c1ccccc1	?	i	-96	?	?	i
N#Cc1nc(COc2ccccc2F)oc1N1CCCCCC1	i	24	i	i	?	28
N/C(=N\OC(=O)c1ccc2ccccc2c1)c1ccc(Br)cc1	13µM	i	i	i	i	i
CCOC(=O)N1CCC(NC(=O)Cn2cc3c(n2)CCC(C)C3)CC1 (stereo not given)	i	i	i	i	i	i
O=C(NCCCN1CCOCC1)c1ccc(/C=C2\Oc3ccccc3N(Cc3ccccc3F)C2=O)cc1	i	i	i	8.28µM	?	i
O=C(CSc1cn(CC(=O)N2CCCCC2)c2ccccc12)NCc1ccccc1	nt	nt	i	nt	nt	nt
CC(C)CC(=O)Nc1ccc2c(c1)oc1ccccc12	i	44.6	i	i	22.4µM	167.3
CCOc1ccc(CCNC(=O)c2nc(-c3cccc(F)c3)n3c2CCCCC3)cc1OCC	nt	nt	i	nt	nt	nt
O=C(COC(=O)/C=C/c1ccco1)NCCc1ccccc1	i	i	i	i	i	i
CCOc1ccc(-n2c(-c3ccccc3)c[n+]3c2CCC3)cc1	?	i	i	?	i	i
CC1CN(C(=O)c2ccccc2)c2ccccc2NC1=O (stereo not given)	?	i	i	?	i	i
COc1ccc2c(c1)OC[C@H]1[C@H]2N2C(=O)c3cc(F)ccc3NC(=O)[C@@]2(C)[C@H]1c1ccccc1	nt	nt	i	nt	11.2µM	nt
C/C(=N\NC(=O)C12CCC(C)(C(=O)O1)C2(C)C)c1ccccc1O (stereo not given)	?	i	-103	?	?	i
CC1CCN(c2ccc(-c3cccc(NC(=O)C(F)(F)F)c3)nn2)CC1	i	i	i	i	i	i
Cc1ccc(C(=O)/C=C2\NCC(C)NC2=O)cc1 (stereo not given)	i	i	i	?	i	i
O=C(N/N=C/c1cc(Cl)ccc1O)c1ccc(Br)cc1	?	i	-102	i	3.2µM	i
CCN(CC)N=Nc1[nH]nc2nc(C)cc(C)c12	i	i	i	i	i	i
Cc1ccccc1CN1C(=O)c2ccccc2Sc2ccc(C(=O)NCCc3ccccc3)cc21	nt	nt	i	nt	nt	nt
COc1ccc(CNC(=O)c2cnn3c(C)c(Cc4ccc(F)cc4)c(C)nc23)cc1	nt	nt	i	nt	nt	nt
SMILES	Pf growth 48h	CHX counter	HCMV antiviral	Pf growth 96h	HCV inh	Shiga inhibitor
Cc1ccc(SCc2cc(=O)[nH]c(N3CCN(C)CC3)n2)cc1	nt	i	i	i	i	i
Cc1cc(C)nc(SCc2cn3cc(Cl)ccc3n2)n1	i	i	i	i	i	i
CCCCn1c(C)cc2c(c1=O)C1O[C@](CCCC)(Cc3cc(C#N)ccc31)O2	?	i	nt	i[5.75 µM]	nt	i
Cc1cccc(NC(=O)[C@@H]2CCCN2S(=O)(=O)c2ccc(Cl)cc2)c1	nt	nt	i	nt	i	nt
CCNCC(=O)N1c2ccccc2CCc2ccc(NC(C)=O)cc21	i	i	i	i	i	i
O=C(COC(=O)c1cc(-c2cccs2)nc2ccccc12)NCc1ccco1	i	29.1	i	i	i	90.4
